RBX1-CUL1 inh: blocks human RBX1-Cullin-1 di-ubiquitin formation; P62877+Q13616; in vitro K48 di-Ub FRET, acceptor:donor ratio, 45 min; inhibition, % at 10 µM; 140,000 compounds, 0.6% hits; in the data active means inhibition above about 25%
Numbers without * were called inactive. The full list was thinned out, with hits kept by preference.

SMILES	RBX1-CUL1 inh
Cc1ccc2c(c1)C1(C(=O)N2)C(C#N)C(=N)OC2=NCCC21 (stereo not given)	-5
Cc1ccc(NC(=O)c2cnn3c2N=C(c2ccccc2)CC3c2ccccc2)cc1 (stereo not given)	-11
COc1cc(/C=C2/C(=O)N(c3ccc(Cl)c(Cl)c3)N=C2C)ccc1OCc1ccccc1	0
O=C1C(=C2SCCS2)CC/C1=C\c1ccco1	73*
O=C1CC(c2ccc(O)cc2)C2=C(CC(c3ccccc3Cl)CC2=O)N1 (stereo not given)	9
C=CCc1cc(/C=c2/sc3n(c2=O)C(c2cccc(OC)c2OCC)C(C(=O)OCC)=C(C)N=3)cc(OC)c1O (stereo not given)	-11
CC1=NN(c2ccc(F)cc2)C(=O)C1=Cc1c(O)n(-c2ccccc2)c(=S)n(-c2ccccc2)c1=O	0
CCCCC(=O)Nc1ccccc1O	4
CCOC(O)=c1ccc2c3ccc(=C(O)OCC)cc3[n+]([O-])[n+]([O-])c2c1	-6
CC(C)C(C)OC1CC(=O)CC2C(=O)c3c(O)ccc(O)c3C(=O)C12 (stereo not given)	60*
O=C(CNc1ccc(Br)cc1)N/N=C/c1cc(Cl)ccc1O	-7
CCc1ccc(C2C(C(=O)c3ccc4c(c3)CC(C)O4)C(=O)C(=O)N2CCOC)cc1 (stereo not given)	15
CCOC(=O)c1c(-c2ccc(F)cc2)csc1NC(=O)COc1ccc(Cl)cc1C	-6
CCN(CC1CCN(C2CCN(C)CC2)CC1)C(=O)c1cc(C)[nH]n1	26*
O=C(O)CSc1cc(NS(=O)(=O)c2ccc(Br)cc2)c2ccccc2c1O	102*
CCOC(=O)C1C(C)=NC2C3CCCCC3S(=O)(=O)C2C1c1cc(OC)c(OC)c(OC)c1 (stereo not given)	1
Cc1ccccc1CN1C(=O)C(O)(CC(=O)/C=C/C=C/c2ccccc2)c2ccccc21 (stereo not given)	3
CC(C)n1cc(NC(=O)c2ccc(C3CCCN3)s2)nn1 (stereo not given)	1
N#C/C(=C\c1ccc(-c2cc(Cl)ccc2Cl)o1)C(=O)N1CCCCC1	1
CC(=O)c1c(C)oc2c1cc(NS(=O)(=O)c1ccc(Br)cc1)c1ccccc12	3
O=C(NCCN1CCOCC1)c1ccc(Cl)s1	-7
OC1CCN([C@@H]2CCN(Cc3ccc(OCc4ccccc4)cc3)C[C@H]2O)CC1	13
O=C(O)c1ccc(NC(=O)C2CCCC2)cc1	-5
c1ccc(-c2n[nH]c3c2CN(Cc2cccc4c2OCO4)CC3)cc1	4
CCCCCCCCN1C(=O)/C(=C\c2ccc(N(C)C)cc2)C(=O)N(CCCC)C1=O	4
SMILES	RBX1-CUL1 inh
O=[N+]([O-])c1ccccc1C=Nc1ccccc1Cl	-4
COc1ccc(N(CC(=O)Nc2ccccc2Sc2ccccc2)S(C)(=O)=O)cc1Cl	-9
COCCN1C(=O)CC(CC(=O)N2CC3(C)CC2CC(C)(C)C3)(c2cccc(OC)c2)C1=O (stereo not given)	7
COC(=O)N1CCN(S(=O)(=O)c2ccc(CC(C)C)cc2)CC1	3
O=C(Nc1ccc2nc(SCC(=O)N3CCOCC3)sc2c1)c1ccc(Br)cc1	-10
COc1ccccc1CN1CCC2(CC1)c1ccccc1[C@@H](NC(=O)Cc1cccs1)[C@@H]2OC	1
N#Cc1c(SCc2ccc(C(=O)O)cc2)nc2c(c1C(F)(F)F)CCCCCC2	2
COCc1nc2cc(NC(=O)Cc3ccccc3)cc(C(=O)N(C)Cc3csc(C)n3)c2n1C	3
COc1ccccc1NC(=O)Nc1ccnn1C1CCN(C(=O)CN2CCCCC2)CC1	-12
CC(C)(C)NC(=O)c1ccc2c(c1)C(=O)N(C1CCCCC1)C2=O	0
COc1ncccc1C(=O)NCc1nc(-c2ccccc2NC(=O)CCOc2ccccc2)oc1C	-2
C=CCOc1ccc(Br)cc1/C=C1/SC(=O)NC1=O	-11
O=C1C(=O)N(c2nnc(SCc3ccc(Cl)cc3)s2)C(c2cccc(O)c2)C1C(=O)c1cc2ccccc2o1 (stereo not given)	-8
O=C(NC(Nc1nc2c(s1)CCCC2)(C(F)(F)F)C(F)(F)F)c1ccccc1F	-5
C=CCn1c(SCC(=O)Nc2cccc(C(F)(F)F)c2)nc2scc(-c3ccco3)c2c1=O	34*
Cc1cc(S(=O)(=O)N2CCCC(CNS(=O)(=O)Cc3ccccc3)C2)c(C)s1 (stereo not given)	-5
Cc1ccccc1N1OC2C(=O)N(c3ccccc3Cl)C(=O)C2C1c1ccc(N(C)C)cc1 (stereo not given)	-7
CCC1CCc2c(sc(NC(=O)c3c(C)noc3C)c2C(N)=O)C1 (stereo not given)	74*
O=C1NN(c2cccc(Cl)c2)C(=O)/C1=C\c1cc(Br)ccc1O	3
COc1ccc(C(=O)N2CCC(N3CCCC(C(=O)NC4CC4)C3)CC2)o1 (stereo not given)	-1
C=CCOc1ccc(Br)cc1/C=C/c1[nH]c(=O)[nH]c(=O)c1[N+](=O)[O-]	42*
O=C1CC(=Nc2cccc3cc(S(=O)(=O)O)ccc23)c2ccccc2C1=O	80*
COc1cc2c(cc1OC)C1=C(C3=CCC(=O)[C@@]3(C)CC1)[C@H](C)S2	25*
CCCNC(=O)c1nnn(-c2ccc(F)cc2)c1C	3
CC(=O)C(C(C)=O)c1c([N+](=O)[O-])cnc2c1c(=O)n(C)c(=O)n2C	-3
SMILES	RBX1-CUL1 inh
Cc1ccc(-n2c(-c3ccccc3)cc(/C=C3\C(=O)NC(=S)N(c4ccc(C)c(C)c4)C3=O)c2-c2ccccc2)cc1	5
O=C1NN(c2ccc(Cl)cc2)C(=O)/C1=C/c1ccc(Cl)cc1	46*
CC1=C(C#N)C(=O)NC(=O)/C1=C/c1ccc(-c2ccc(Cl)c(C(=O)OC(C)C)c2)o1	86*
Cc1ccc(CN2CCN(Cc3ccncc3)CC2CCO)cc1 (stereo not given)	6
Fc1c(F)c(F)c2nc3c(cc2c1F)c(-c1ccccc1)nn3-c1ccccc1	3
Cc1cc(C)n(N)c(=O)c1C(N)=O	1
CN1CC=C2C(C#N)C(=N)C(C#N)(C#N)[C@H](c3cccc(Cl)c3)[C@H]2C1 (stereo not given in full)	-5
Cc1ccc(-n2c(Cl)c(Cl)nc(Cl)c2=O)cc1	45*
O=C(Nc1ccccc1OC(F)(F)C(F)C(F)(F)F)Nc1cccc2ccccc12 (stereo not given)	6
CCc1cc2c(=O)[nH]c(-c3cccnc3)nc2s1	-4
O=C(CSc1nc(-c2ccccc2)cs1)NC1=NN(c2ccccc2)C(=O)C1	-16
Cc1cc(OCC(=O)NNC(=S)NC(=O)c2ccccc2I)cc(C)c1Cl	9
COc1cccc(CN(C)C2CCN(c3ccc(C(=O)NCCN4CCOCC4)cc3)CC2)c1	6
CC1=NN(c2ccc(C)c(C)c2)C(=O)/C1=C\c1ccc(-c2ccc(S(=O)(=O)c3nccs3)cc2)o1	11
Cn1c(Cc2ccccc2)nnc1SCC(=O)Nc1cccc2ccccc12	-9
CN(CCC(=O)/C=C/c1ccc(Cl)c(Cl)c1)CCc1ccc2c(c1)OCO2	83*
O=C(c1ccc[nH]1)N1CCC(Cn2cc(CN3CCOCC3)nn2)CC1	0
Cc1cccc(C(=O)Nc2cc(C)ccc2O)c1	0
O=C(Nc1ccc(OC(F)(F)F)cc1)c1cc2nc(-c3ccco3)cc(C(F)(F)Cl)n2n1	5
CCc1ccc(OCC(=O)N2CCN(S(C)(=O)=O)CC2)cc1	8
COC(=O)c1ccccc1NC(=O)CSc1nnc(CNc2cccc(Cl)c2)o1	0

Assay outcomes as filed in PubChem BioAssay.
